Test results: ChEMBL document CHEMBL1157539, “Thousands of chemical starting points for antimalarial lead identification” (Nature, 2010)

system: Plasmodium falciparum; assay: GSK_TCMDC: Inhibition of Plasmodium falciparum 3D7 in whole red blood cells, using parasite LDH activity as an index of growth. Test compounds present at 2uM; assay type: functional

| SMILES | Inhibition [%] |
| --- | --- |
| O=C(NC1CCCCC1)c1ccc(O)c(-c2cccc(C(F)(F)F)c2)c1 | 97 |
| Cc1cc(C)c2c(c1)C(=NO)CCN2 | 94 |
| O=C(NC1CCN(Cc2ccccc2)CC1)c1cccc(Nc2nc(-c3ccccc3)cs2)c1 | 84 |
| Cc1cnc(CN(Cc2ccc(-c3ccc(CNCCc4ccc(S(C)(=O)=O)cc4)cn3)cc2)C(=O)c2ccc([N+](=O)[O-])c(C)c2)cn1.O=C(O)C(F)(F)F | 93 |
| Cl.Clc1cccnc1N1CCN(c2ncccc2Cl)CC1 | 97 |
| CN(C)C(=O)CCCn1c(CNCCCNc2cc(=O)c3ccccc3[nH]2)cc2c(Cl)cc(Cl)cc21.Cl | 89 |
| O=C(NCc1cccs1)[C@H](Cc1ccccc1)Nc1ccnc(NCC2CCCCC2)n1.O=C(O)C(F)(F)F | 83 |
| O=C(NCCc1cccc(Cl)c1Cl)c1ccc(N2CCN(c3ccncc3)CC2)nc1.O=C(O)C(F)(F)F | 100 |
| Br.CC1(C)NC(N)=NC(=N)N1OCCCOc1c(Cl)cc(Cl)cc1Cl | 94 |
| Br.CCCc1cc(C)ccc1OCCCON1C(N)=NC(N)=NC1(C)C | 97 |
| COc1ccc2c(=O)c(-c3ccc(OC(F)(F)F)cc3)c(C)[nH]c2c1 | 97 |
| O=C(Nc1ccc2c(ccn2C2CCCN(Cc3cc(F)cc(F)c3F)CC2)c1)c1ccco1 (stereo not drawn) | 89 |
| COc1ccc2nccc(N3CCC(SCCNS(=O)(=O)c4ccc5c(c4)NC(=O)CS5)C3)c2n1.Cl (stereo not drawn) | 99 |
| COc1ccc(CNCc2ccc(F)cc2)cc1-c1ccc(S(=O)(=O)NCCN2CCCC2)c(C)c1.O=C(O)C(F)(F)F | 98 |
| CN(C)c1ccc(N2C(N)=NC(N)=NC23CCCC3)cc1.Cl | 97 |
| Cc1cc(N(C)C)nc(Nc2ccc(NC(=O)C3CCCCC3)cc2)n1 | 100 |
| CC(Oc1ccc(NC(=O)c2cccs2)cc1)C(=O)c1ccc(Cl)cc1 (stereo not drawn) | 92 |
| COc1ccc(NC(=O)/C=C/c2ccccc2Cl)cc1OCCN1CCC(NCc2cccnc2)CC1 | 100 |
| CCOC(=O)c1ccc(NC(=O)c2ccccc2C(=O)O)cc1 | 92 |
| O=C(c1cc2nc3c(c(C(F)(F)F)n2n1)CCc1ccccc1-3)N1CCN2CCCC2C1 (stereo not drawn) | 94 |

| SMILES | Inhibition [%] |
| --- | --- |
| Cc1noc(C)c1-c1ccc2c(Nc3ccccc3C(C)(C)C)c(C(=O)NCc3ccc(C(F)(F)F)cc3)cnc2c1.Cl | 99 |
| COc1ccc(Nc2nccc(NCC(O)c3ccc(C(F)(F)F)cc3)n2)cc1 (stereo not drawn) | 98 |
| Cl.N#Cc1ccc2c(c1)CCN(CCC1CCC(NC(=O)/C=C/c3c[nH]c4c(Br)cccc34)CC1)CC2 (stereo not drawn) | 100 |
| COc1ccc(CN2CCCC(OC(c3ccc(F)cc3)c3ccc(F)cc3)C2)c(O)c1 (stereo not drawn) | 100 |
| Oc1cc2c(cc1CN1CCN(Cc3ccccc3F)CC1)CCC2 | 98 |
| O=C(NC1CC1)c1cnc(N2CCC(c3ccccc3)CC2)c(Cl)c1.O=C(O)C(F)(F)F | 94 |
| Nc1ncc(-c2ccsc2)cc1-c1nc2ccccc2[nH]1 | 99 |
| C=C(C)CSc1nc2c(c(=O)n1Cc1ccco1)C1(CCCCC1)Cc1ccccc1-2 | 97 |
| Cl.N#Cc1ccc2c(c1)CCN(CCC1CCC(NC(=O)/C=C/c3ccc(Cl)c(Cl)c3)CC1)CC2 (stereo not drawn) | 100 |
| Cl.O=C1COc2cc(Cl)c(CNC3CCN(CCc4ccnc5c(F)cc(F)cc45)CC3)nc2N1 | 98 |
| CCCCCCc1cnc2nc(N)nc(N)c2c1C | 93 |
| O=C(O)c1cccnc1Sc1ccc(Cl)cc1 | 100 |
| Cc1nc(C)n(CC(=O)Nc2cccc(-c3cccc(-c4nc5cc(C(F)(F)F)ccc5[nH]4)c3)c2)n1 | 100 |
| COc1ccc2nccc([C@@H](O)CN3CCC(NCc4cc5cc(OC(F)(F)F)ccc5[nH]4)CC3)c2c1.O=C(O)C(=O)O | 100 |
| CCCCCCCC1CC(CC(=O)Nc2ccnc3ccc(OC)cc23)CN1C(=O)OC(C)(C)C (stereo not drawn) | 100 |
| Cc1ccc(-c2cc(C(=O)Nc3ccc(S(=O)(=O)N4CCCCC4)cc3)[nH]n2)c(O)c1 | 97 |
| Cl.N=C(N)NN=Cc1ccc2ccc3ccccc3c2c1 | 100 |
| Cc1c(CCc2cccc(F)c2F)[nH]c2ccccc2c1=O | 91 |
| COc1cccc2cc(C(=O)N[C@@H](CC(C)C)C(=O)N[C@H](/C=N/NC(=O)Cc3cccnc3)CCc3ccccc3)oc12 | 82 |

system: Plasmodium falciparum; assay: GSK_TCMDC: Inhibition of Plasmodium falciparum Dd2 in whole red blood cells, using parasite LDH activity as an index of growth. Test compounds present at 2uM; assay type: functional

| SMILES | Inhibition [%] |
| --- | --- |
| O=C(NC1CCCCC1)c1ccc(O)c(-c2cccc(C(F)(F)F)c2)c1 | 87 |
| Cc1cc(C)c2c(c1)C(=NO)CCN2 | 2 |
| O=C(NC1CCN(Cc2ccccc2)CC1)c1cccc(Nc2nc(-c3ccccc3)cs2)c1 | 3 |
| Cc1cnc(CN(Cc2ccc(-c3ccc(CNCCc4ccc(S(C)(=O)=O)cc4)cn3)cc2)C(=O)c2ccc([N+](=O)[O-])c(C)c2)cn1.O=C(O)C(F)(F)F | 15 |
| Cl.Clc1cccnc1N1CCN(c2ncccc2Cl)CC1 | 0 |
| CN(C)C(=O)CCCn1c(CNCCCNc2cc(=O)c3ccccc3[nH]2)cc2c(Cl)cc(Cl)cc21.Cl | 0 |
| O=C(NCc1cccs1)[C@H](Cc1ccccc1)Nc1ccnc(NCC2CCCCC2)n1.O=C(O)C(F)(F)F | 67 |
| O=C(NCCc1cccc(Cl)c1Cl)c1ccc(N2CCN(c3ccncc3)CC2)nc1.O=C(O)C(F)(F)F | 79 |
| Br.CC1(C)NC(N)=NC(=N)N1OCCCOc1c(Cl)cc(Cl)cc1Cl | 97 |
| Br.CCCc1cc(C)ccc1OCCCON1C(N)=NC(N)=NC1(C)C | 97 |
| COc1ccc2c(=O)c(-c3ccc(OC(F)(F)F)cc3)c(C)[nH]c2c1 | 96 |
| O=C(Nc1ccc2c(ccn2C2CCCN(Cc3cc(F)cc(F)c3F)CC2)c1)c1ccco1 (stereo not drawn) | 94 |
| COc1ccc2nccc(N3CCC(SCCNS(=O)(=O)c4ccc5c(c4)NC(=O)CS5)C3)c2n1.Cl (stereo not drawn) | 17 |
| COc1ccc(CNCc2ccc(F)cc2)cc1-c1ccc(S(=O)(=O)NCCN2CCCC2)c(C)c1.O=C(O)C(F)(F)F | 56 |
| CN(C)c1ccc(N2C(N)=NC(N)=NC23CCCC3)cc1.Cl | 0 |
| Cc1cc(N(C)C)nc(Nc2ccc(NC(=O)C3CCCCC3)cc2)n1 | 68 |
| CC(Oc1ccc(NC(=O)c2cccs2)cc1)C(=O)c1ccc(Cl)cc1 (stereo not drawn) | 83 |
| COc1ccc(NC(=O)/C=C/c2ccccc2Cl)cc1OCCN1CCC(NCc2cccnc2)CC1 | 88 |
| CCOC(=O)c1ccc(NC(=O)c2ccccc2C(=O)O)cc1 | 0 |
| O=C(c1cc2nc3c(c(C(F)(F)F)n2n1)CCc1ccccc1-3)N1CCN2CCCC2C1 (stereo not drawn) | 3 |

| SMILES | Inhibition [%] |
| --- | --- |
| Cc1noc(C)c1-c1ccc2c(Nc3ccccc3C(C)(C)C)c(C(=O)NCc3ccc(C(F)(F)F)cc3)cnc2c1.Cl | 50 |
| COc1ccc(Nc2nccc(NCC(O)c3ccc(C(F)(F)F)cc3)n2)cc1 (stereo not drawn) | 54 |
| Cl.N#Cc1ccc2c(c1)CCN(CCC1CCC(NC(=O)/C=C/c3c[nH]c4c(Br)cccc34)CC1)CC2 (stereo not drawn) | 65 |
| COc1ccc(CN2CCCC(OC(c3ccc(F)cc3)c3ccc(F)cc3)C2)c(O)c1 (stereo not drawn) | 99 |
| Oc1cc2c(cc1CN1CCN(Cc3ccccc3F)CC1)CCC2 | 94 |
| O=C(NC1CC1)c1cnc(N2CCC(c3ccccc3)CC2)c(Cl)c1.O=C(O)C(F)(F)F | 95 |
| Nc1ncc(-c2ccsc2)cc1-c1nc2ccccc2[nH]1 | 8 |
| C=C(C)CSc1nc2c(c(=O)n1Cc1ccco1)C1(CCCCC1)Cc1ccccc1-2 | 68 |
| Cl.N#Cc1ccc2c(c1)CCN(CCC1CCC(NC(=O)/C=C/c3ccc(Cl)c(Cl)c3)CC1)CC2 (stereo not drawn) | 51 |
| Cl.O=C1COc2cc(Cl)c(CNC3CCN(CCc4ccnc5c(F)cc(F)cc45)CC3)nc2N1 | 49 |
| CCCCCCc1cnc2nc(N)nc(N)c2c1C | 20 |
| O=C(O)c1cccnc1Sc1ccc(Cl)cc1 | 4 |
| Cc1nc(C)n(CC(=O)Nc2cccc(-c3cccc(-c4nc5cc(C(F)(F)F)ccc5[nH]4)c3)c2)n1 | 96 |
| COc1ccc2nccc([C@@H](O)CN3CCC(NCc4cc5cc(OC(F)(F)F)ccc5[nH]4)CC3)c2c1.O=C(O)C(=O)O | 82 |
| CCCCCCCC1CC(CC(=O)Nc2ccnc3ccc(OC)cc23)CN1C(=O)OC(C)(C)C (stereo not drawn) | 34 |
| Cc1ccc(-c2cc(C(=O)Nc3ccc(S(=O)(=O)N4CCCCC4)cc3)[nH]n2)c(O)c1 | 92 |
| Cl.N=C(N)NN=Cc1ccc2ccc3ccccc3c2c1 | 89 |
| Cc1c(CCc2cccc(F)c2F)[nH]c2ccccc2c1=O | 90 |
| COc1cccc2cc(C(=O)N[C@@H](CC(C)C)C(=O)N[C@H](/C=N/NC(=O)Cc3cccnc3)CCc3ccccc3)oc12 | 54 |
